A short description of test [1]: yeast TOR pathway RPL19A-GFP modulators, primary screen, cell-based, S. cerevisiae, multiplex flow cytometry (AID 1862; in the data active means percent of DMSO control GFP below about 86%;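 further: lower values mimic rapamycin by blocking the RPL19A rise seen in DMSO cells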). The conditions noted are these: S. cerevisiae RPL19A-GFP strain, flow cytometry fluorescence, 3 h; at 10 µM; stronger effect = lower value. Background: A flow cytometer gives signals particle by particle.
Test [2] can be described thus: modulators of MEP2-GFP levels in yeast, primary screen, S. cerevisiae, multiplex flow cytometry (AID 1867;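 active means GFP response, as percent of the DMSO control, above the screen-wide mean plus 3 SD, about 139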;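 further: median GFP channel fluorescence of barcode-gated MEP2-GFP cells measured by flow cytometry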). Particulars: S. cerevisiae MEP2-GFP strain, 3 h, at 10 µM, stronger effect = higher value, 100% means same as DMSO wells.
Test [3] is described as follows: modulators of CIT2-GFP expression in yeast, primary screen, S. cerevisiae, GFP fusion, multiplex flow cytometry (AID 1870;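 active means percent response above a set limit, the screen-wide mean plus 3 SD, cut at about 130% in these data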;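 further: barcoded CIT2-GFP strain pooled with four other GFP strains with rapamycin as positive control; median GFP fluorescence per well over plate mean of DMSO wells so 100% = DMSO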). Particulars: 3 h, at 10 µM, stronger effect = higher value.
A short description of test [4]: modulators of LAP4-GFP expression in yeast, primary screen, S. cerevisiae, multiplex flow cytometry (AID 1873;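 active means GFP signal, as percent of the solvent control, above the screen mean plus 3 SD, about 149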). Particulars: 3 h, at 10 µM, stronger effect = higher value.
Test [5] in a line: modulators of AGP1-GFP expression in yeast TOR pathway, primary screen, cell-based, multiplex flow cytometry, S. cerevisiae (AID 1887;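 active means GFP signal above the screen-wide mean plus 3 SD, that is over about 124.5% of the solvent control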;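 further: AGP1-GFP fusion strain of S. cerevisiae within a five-strain barcoded multiplex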). The conditions noted are these: 3 h, at 10 µM, stronger effect = higher value.
Test [6] is described as follows: inhibitors of CD8+ T cell-vesicle binding, pilot screen, LFA-1/ICAM-1 modulator project, MLPCN validation set, flow cytometry (AID 2523).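 On vesicle binding response: mean PE anti-B7-1 fluorescence of CD8+ cells relative to row control; 100% = QL9-loaded vesicles with DMSO vehicle in the same plate row.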 The conditions noted are these: 2C mouse CD8+ T cells, at 7 µM, stronger effect = lower value; double positive events: measured here: CD8+/vesicle+ event percentage.
Test [7] has as its target Integrin beta-1 (Homo sapiens) + Integrin alpha-4 (Homo sapiens) (UniProt P13612+P05556). The test is described as follows: inhibition of HUTS-21 binding to VLA-4, pilot screen, VLA-4 allosteric modulator project, U937 cells, HUTS-21 mAb, flow cytometry, validation set (AID 2674;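 active means inhibition above 50%, about 3 SD of the validation set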;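 further: antibody binding induced by the VLA-4 ligand LDV present at three times its Kd; 0% = LDV ligand with antibody and no compound and 100% = antibody without LDV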). Particulars: HUTS-21 LIBS mAb binding, at 6.7 µM, stronger effect = higher value, binding induced by LDV ligand.

The nature of test [8]: superoxide lowering in aged yeast cells, pilot screen, validation compound set (AID 2706;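 active means superoxide response below 65% of plate, a cut near 3 SD across the whole screen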;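 further: yeast exposed to compound for one week at 30 degrees C before staining; 100% = mean of all compound wells on the same plate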). Particulars: S. cerevisiae aging, superoxide DHE fluorescence; at 10 µM; stronger effect = lower value.
Test [9] deals with Beta-adrenergic receptor kinase 1 (Homo sapiens) (UniProt P25098). The test is described as follows: GRK2 binders displacing RNA aptamer, biochemical, validation, human GRK2, bead flow cytometry (AID 488806;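 active means aptamer binding inhibition above 30%, about 3 SD of noise from non-fluorescent compounds; inactive means inhibition at or below 30%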). The conditions noted are these: bead-bound GRK2, FAM-aptamer displacement, at 10 µM, stronger effect = higher value.
Test [10] deals with Beta-2 adrenergic receptor (Homo sapiens) (UniProt P07550). The test can be described thus: beta2AR agonists driving receptor internalization, pilot screen, cell-based, FAP fluorogen, flow cytometry, validation set (AID 504459;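 active means percent response above 42, roughly 3 SD of non-fluorescent test compounds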;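 further: agonist-driven loss of surface beta2AR via internalization measured by FAP dye flow cytometry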). The conditions noted are these: Am2.2-beta2AR cells, FAP surface receptor flow cytometry; at 10 µM; stronger effect = higher value.
The target of test [11] is AP-2 complex subunit beta (Homo sapiens) (UniProt P63010). The test is described as follows: inhibitors of arrestin peptide binding to AP2, pilot screen, biochemical, validation set, GST-AP2 beads, flow cytometry (AID 504541;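 active means inhibition above 54%, about 3 SD of non-fluorescent compounds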;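 further: AP2 carries R879A mutation and is captured from E. coli lysate; bead-bound FITC arrestin peptide fluorescence measuring arrestin peptide binding to AP2; 0% = DMSO wells and 100% = excess unlabeled arrestin peptide control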). The conditions noted are these: FITC arrestin peptide, at 10 µM, stronger effect = higher value, AP2 beta2 appendage fragment, R879A mutant.
A short description of test [12]: yeast V-ATPase proton transport modulators, S. cerevisiae, pHLuorin, HTS validation (AID 504600; in the data active means response above about 15%;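 further: plate controls were DMSO for no effect and reference compound for full effect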). Particulars: S. cerevisiae pHLuorin cytosolic pH, at 10 µM, stronger effect = higher value.
Test [13] relates to anti-desmoglein-3 scFv antibody binding to human DSG3. The test is described as follows: inhibitors of anti-DSG3 scFv binding to DSG3, pilot screen, biochemical, validation compound set, bead-based, flow cytometry (AID 588368;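 active means binding below the plate cutoff, the plate median minus 3 SD, with a reading above zero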;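 further: signal is the median channel fluorescence of bead-bound GFP antibody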). Particulars: Protein G beads, DSG3-Fc, scFv-GFP binding, at 10 µM, stronger effect = lower value.
Test [14] in a line: inhibitors of fungal efflux pumps CDR1, CDR2, MDR1, pilot screen, validation compound set, multiplex, phenotypic (AID 588506;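 active means efflux inhibition above 0.42, the validation set average plus 4 SD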;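 further: Nile Red retained in cells so higher fluorescence means more efflux inhibition; 0 = negative control wells and 1 = enniatin B 25 µM full block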). The conditions noted are these: S. cerevisiae pump-expressing triplex, Nile Red efflux flow cytometry; at 10 µM; stronger effect = higher value; the pumps come from Candida albicans.
For test [15], the target named is ATP-binding cassette sub-family B member 6 (Homo sapiens) (UniProt Q9NP58). The test is described as follows: ABCB6 transporter inhibitors, pilot screen, K562-ABCB6 cells, flow cytometry, validation set (AID 588550;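 active means inhibition above the screen-wide mean plus 3 SD, about 51%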;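 further: 0% = DMSO wells and 100% = benzethonium chloride 70 µM positive control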). The conditions noted are these: K562-ABCB6 porphyrin accumulation, 1 h, at 10 µM, stronger effect = higher value.
A short description of test [16]: promoters of myeloid differentiation in arrested cells, primary screen, cell-based, GFP/MAC1 double positive, flow cytometry, validation set (AID 588685;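 active means differentiation response of at least 50%, scaled between solvent and reference control, from cells with both markers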;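 further: compound exposure lasts four days before antibody staining and flow analysis; 0% = DMSO wells and 100% = 5 µM fulvestrant positive control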). Particulars: ER-HoxA9 marrow cells, stronger effect = higher value, normalized: vehicle 0, fulvestrant 100.

Here are results for seven compounds from PubChem BioAssay.

Usually inhibition stands for the drop in the measured response relative to a control, in per cent.

The structures appear in SMILES notation. Inconclusive results are not listed. Calls of active or inactive are those of the source.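 How the source made its calls, unless noted: active means response below a set limit, under 55% cells CD8-positive and vesicle-bound, and CD8 cells' 90th-percentile brightness under 279; inactive means the rest.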

Sequence of AP-2 complex subunit beta (Homo sapiens) (P63010 whole entry, looked up, the tested form may be a part, one chain of several): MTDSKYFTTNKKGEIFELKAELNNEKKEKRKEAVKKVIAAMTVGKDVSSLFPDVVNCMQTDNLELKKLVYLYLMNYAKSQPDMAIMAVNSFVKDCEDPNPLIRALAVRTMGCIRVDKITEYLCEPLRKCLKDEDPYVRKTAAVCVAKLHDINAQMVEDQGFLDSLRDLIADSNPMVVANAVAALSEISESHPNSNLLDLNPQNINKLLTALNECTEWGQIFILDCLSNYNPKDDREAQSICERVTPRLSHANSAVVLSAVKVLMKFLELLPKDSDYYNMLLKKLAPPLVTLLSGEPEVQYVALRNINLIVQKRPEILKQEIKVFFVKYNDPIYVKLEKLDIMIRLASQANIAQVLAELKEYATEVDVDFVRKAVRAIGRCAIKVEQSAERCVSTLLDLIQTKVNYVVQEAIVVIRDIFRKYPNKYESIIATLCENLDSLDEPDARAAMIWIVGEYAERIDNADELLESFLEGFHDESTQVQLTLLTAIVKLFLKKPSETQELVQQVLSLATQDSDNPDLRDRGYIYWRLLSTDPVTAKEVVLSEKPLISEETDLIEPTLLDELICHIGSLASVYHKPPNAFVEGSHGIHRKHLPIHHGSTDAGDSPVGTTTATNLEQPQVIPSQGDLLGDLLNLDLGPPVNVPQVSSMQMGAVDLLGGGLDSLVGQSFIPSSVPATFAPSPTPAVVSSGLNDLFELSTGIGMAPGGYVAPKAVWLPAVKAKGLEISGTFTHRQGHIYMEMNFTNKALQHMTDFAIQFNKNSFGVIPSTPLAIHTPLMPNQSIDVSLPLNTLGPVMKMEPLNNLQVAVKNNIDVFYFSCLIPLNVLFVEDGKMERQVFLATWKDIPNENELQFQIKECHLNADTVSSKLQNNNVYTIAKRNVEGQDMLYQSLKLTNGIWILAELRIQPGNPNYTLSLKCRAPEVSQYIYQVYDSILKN
Sequence of ATP-binding cassette sub-family B member 6 (Homo sapiens) (Q9NP58 whole entry, looked up): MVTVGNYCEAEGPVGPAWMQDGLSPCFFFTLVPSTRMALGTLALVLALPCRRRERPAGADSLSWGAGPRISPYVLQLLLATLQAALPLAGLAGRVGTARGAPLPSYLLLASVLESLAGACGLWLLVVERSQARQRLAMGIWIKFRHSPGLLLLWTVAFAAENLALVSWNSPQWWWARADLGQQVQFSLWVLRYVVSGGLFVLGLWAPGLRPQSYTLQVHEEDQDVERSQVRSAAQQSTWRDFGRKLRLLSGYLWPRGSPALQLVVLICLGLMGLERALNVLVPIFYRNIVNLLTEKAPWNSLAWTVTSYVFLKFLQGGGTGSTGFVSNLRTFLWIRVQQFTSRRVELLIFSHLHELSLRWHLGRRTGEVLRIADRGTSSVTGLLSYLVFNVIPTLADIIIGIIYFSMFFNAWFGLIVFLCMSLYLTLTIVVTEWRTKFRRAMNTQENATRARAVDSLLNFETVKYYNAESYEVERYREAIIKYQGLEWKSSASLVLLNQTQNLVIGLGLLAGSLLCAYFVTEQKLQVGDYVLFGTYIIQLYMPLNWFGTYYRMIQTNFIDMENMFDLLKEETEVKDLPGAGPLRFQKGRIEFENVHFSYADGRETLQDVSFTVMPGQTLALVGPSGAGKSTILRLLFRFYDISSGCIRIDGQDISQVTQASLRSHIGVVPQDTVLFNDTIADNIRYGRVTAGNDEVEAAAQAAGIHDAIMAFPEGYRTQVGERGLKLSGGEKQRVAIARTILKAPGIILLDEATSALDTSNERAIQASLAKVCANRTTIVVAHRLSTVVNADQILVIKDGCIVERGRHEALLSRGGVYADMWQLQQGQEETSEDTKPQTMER
Sequence of Integrin beta-1 (Homo sapiens) + Integrin alpha-4 (Homo sapiens) (P05556 whole entry, looked up): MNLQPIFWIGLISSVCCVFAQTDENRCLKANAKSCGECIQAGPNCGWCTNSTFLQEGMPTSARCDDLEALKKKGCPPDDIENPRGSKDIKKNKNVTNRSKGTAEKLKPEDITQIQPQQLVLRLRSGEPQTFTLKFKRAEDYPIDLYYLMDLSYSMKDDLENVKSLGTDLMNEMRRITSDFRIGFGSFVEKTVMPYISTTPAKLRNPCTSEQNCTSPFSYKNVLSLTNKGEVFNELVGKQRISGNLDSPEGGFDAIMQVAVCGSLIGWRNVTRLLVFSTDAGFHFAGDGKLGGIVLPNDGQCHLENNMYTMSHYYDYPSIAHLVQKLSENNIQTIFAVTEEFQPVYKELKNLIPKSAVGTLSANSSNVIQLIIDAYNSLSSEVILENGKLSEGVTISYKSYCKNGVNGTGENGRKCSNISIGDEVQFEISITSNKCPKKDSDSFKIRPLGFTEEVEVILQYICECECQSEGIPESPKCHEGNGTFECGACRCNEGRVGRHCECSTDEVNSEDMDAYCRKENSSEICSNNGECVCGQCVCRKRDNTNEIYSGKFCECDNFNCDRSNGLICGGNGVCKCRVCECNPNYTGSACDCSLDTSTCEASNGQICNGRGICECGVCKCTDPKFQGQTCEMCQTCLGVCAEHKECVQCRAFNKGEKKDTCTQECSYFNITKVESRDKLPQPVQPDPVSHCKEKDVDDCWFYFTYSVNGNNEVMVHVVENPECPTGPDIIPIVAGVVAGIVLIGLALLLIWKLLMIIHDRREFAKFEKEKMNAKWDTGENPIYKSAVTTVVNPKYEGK
Sequence of Integrin beta-1 (Homo sapiens) + Integrin alpha-4 (Homo sapiens) (P13612 whole entry, looked up): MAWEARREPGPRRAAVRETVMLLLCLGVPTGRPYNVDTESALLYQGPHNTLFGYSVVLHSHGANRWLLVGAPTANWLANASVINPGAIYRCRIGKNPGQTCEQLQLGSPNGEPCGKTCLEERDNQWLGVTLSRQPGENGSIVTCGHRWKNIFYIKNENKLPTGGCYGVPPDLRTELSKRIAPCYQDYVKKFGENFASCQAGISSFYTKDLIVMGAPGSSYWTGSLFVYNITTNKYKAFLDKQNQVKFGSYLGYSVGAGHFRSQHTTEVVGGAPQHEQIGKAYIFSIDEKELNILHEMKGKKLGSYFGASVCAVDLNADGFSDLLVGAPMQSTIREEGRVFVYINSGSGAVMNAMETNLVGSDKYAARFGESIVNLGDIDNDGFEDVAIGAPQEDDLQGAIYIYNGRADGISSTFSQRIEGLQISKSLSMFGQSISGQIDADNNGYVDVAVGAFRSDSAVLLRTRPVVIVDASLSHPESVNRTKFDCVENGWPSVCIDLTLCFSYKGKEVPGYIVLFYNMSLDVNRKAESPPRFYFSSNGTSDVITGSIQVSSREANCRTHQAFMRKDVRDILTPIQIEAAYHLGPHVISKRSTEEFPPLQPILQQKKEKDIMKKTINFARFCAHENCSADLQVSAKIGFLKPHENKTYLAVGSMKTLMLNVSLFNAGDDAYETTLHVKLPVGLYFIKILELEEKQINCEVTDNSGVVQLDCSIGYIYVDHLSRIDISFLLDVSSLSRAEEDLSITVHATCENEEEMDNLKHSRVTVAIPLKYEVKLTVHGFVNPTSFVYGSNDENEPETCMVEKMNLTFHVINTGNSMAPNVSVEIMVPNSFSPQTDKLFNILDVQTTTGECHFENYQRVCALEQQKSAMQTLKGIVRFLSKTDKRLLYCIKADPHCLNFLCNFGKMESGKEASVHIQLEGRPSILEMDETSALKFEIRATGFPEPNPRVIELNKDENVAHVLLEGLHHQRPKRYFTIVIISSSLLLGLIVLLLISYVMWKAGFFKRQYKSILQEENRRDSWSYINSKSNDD
Sequence of Beta-adrenergic receptor kinase 1 (Homo sapiens) (P25098 whole entry, looked up): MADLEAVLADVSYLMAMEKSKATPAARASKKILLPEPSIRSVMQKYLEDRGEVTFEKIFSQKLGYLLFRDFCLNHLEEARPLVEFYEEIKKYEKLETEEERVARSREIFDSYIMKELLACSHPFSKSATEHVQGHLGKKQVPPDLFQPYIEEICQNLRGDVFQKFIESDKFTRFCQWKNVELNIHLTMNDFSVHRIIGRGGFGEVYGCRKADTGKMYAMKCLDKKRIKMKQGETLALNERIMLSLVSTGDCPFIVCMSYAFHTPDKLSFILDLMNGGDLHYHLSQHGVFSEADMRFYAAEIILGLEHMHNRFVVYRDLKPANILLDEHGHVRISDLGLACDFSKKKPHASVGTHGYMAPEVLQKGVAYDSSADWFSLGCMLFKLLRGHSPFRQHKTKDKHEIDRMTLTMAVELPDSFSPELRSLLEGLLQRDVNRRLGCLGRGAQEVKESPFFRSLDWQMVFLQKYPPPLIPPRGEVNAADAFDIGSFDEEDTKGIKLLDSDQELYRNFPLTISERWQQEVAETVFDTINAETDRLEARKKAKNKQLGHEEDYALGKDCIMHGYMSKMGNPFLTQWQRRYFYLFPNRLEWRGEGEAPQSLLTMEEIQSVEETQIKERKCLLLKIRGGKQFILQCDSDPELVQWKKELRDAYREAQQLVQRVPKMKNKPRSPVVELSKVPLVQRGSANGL
Sequence of Beta-2 adrenergic receptor (Homo sapiens) (P07550 whole entry, looked up): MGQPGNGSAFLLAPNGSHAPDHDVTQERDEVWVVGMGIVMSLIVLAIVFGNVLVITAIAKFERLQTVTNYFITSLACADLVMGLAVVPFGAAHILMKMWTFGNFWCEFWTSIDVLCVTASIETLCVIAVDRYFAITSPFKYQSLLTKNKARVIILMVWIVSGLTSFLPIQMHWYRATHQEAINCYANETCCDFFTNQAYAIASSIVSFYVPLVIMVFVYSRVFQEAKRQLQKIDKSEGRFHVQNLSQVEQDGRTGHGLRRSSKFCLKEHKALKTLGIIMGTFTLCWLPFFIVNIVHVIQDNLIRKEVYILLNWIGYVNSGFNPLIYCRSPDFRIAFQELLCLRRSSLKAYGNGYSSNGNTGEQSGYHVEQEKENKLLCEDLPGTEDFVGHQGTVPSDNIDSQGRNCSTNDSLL

Regarding `O=C(NCCc1c[nH]c2ccccc12)OCCSS(=O)(=O)O`, the percent of DMSO control GFP in test [1] is 101% (inactive). In addition, the GFP response vs DMSO was 101% (inactive) in test [2] and 102% (inactive) in [4]. In addition, the percent response of DMSO control in [3] was 108% (inactive). The GFP response, % of DMSO in test [5] was 100% (inactive). The double positive events in test [6] was 66.8%. The vesicle binding response in test [6] was 1060% (inactive). For the same compound, the inhibition in test [7] is -6.68% (inactive); in test [11], -1.88% (inactive); in test [15], 7% (inactive). The superoxide response (% of plate) in test [8] was 106% (inactive). Moreover, in test [9], the aptamer binding inhibition was 3% (inactive). The response in test [10] is -2.85% (inactive); in test [12] it was 3.36% (inactive). For the same compound, in test [13], the binding (% of control) is 99.7% (inactive). In addition, the efflux inhibition (fraction of control) in [14] is -0.07 (inactive). Besides, in test [16], the differentiation response is 2.2% (inactive).

As to `C=CCC1(O)C(=O)N2C(=C1C(=O)N1CCOCC1)c1ccccc1CC2(C)C` (centres undefined), the percent of DMSO control GFP in test [1] was 99.4% (inactive). The GFP response vs DMSO in test [2] was 108% (inactive); in [4], 95.3% (inactive). Besides, in [3], the percent response of DMSO control is 101% (inactive). Besides, in test [5], the GFP response, % of DMSO is 99.9% (inactive). Further, the double positive events in [6] turned out to be 55.4%. Besides, the vesicle binding response in test [6] is 38.1% (inactive). The inhibition in [7] was -2.53% (inactive); in [11], 23.5% (inactive); in [15], -7% (inactive). Besides, the superoxide response (% of plate) in test [8] was 111% (inactive). Besides, the aptamer binding inhibition in test [9] was 1% (inactive). For the same compound, the response is -4.96% (inactive) in test [10] and -6.09% (inactive) in test [12]. In addition, the binding (% of control) in test [13] was 95.5% (inactive). Further, in test [14], the efflux inhibition (fraction of control) was 0.24 (inactive). Also, the differentiation response in test [16] was 0.24% (inactive).

`CC(=O)OC[C@H]1O[C@@H](Sc2cccc3cccnc23)[C@H](OC(C)=O)[C@@H](OC(C)=O)[C@H]1OC(C)=O`: the percent of DMSO control GFP in [1] was 98.9% (inactive). Besides, the GFP response vs DMSO in [2] was 99.6% (inactive); in [4], 117% (inactive). Further, the percent response of DMSO control in test [3] was 99% (inactive). Moreover, the GFP response, % of DMSO in test [5] is 94.6% (inactive). The compound also showed a double positive events in test [6] of 62.5%. Also, the vesicle binding response in [6] was 187% (inactive). Besides, the inhibition was -5.38% (inactive) in test [7], -0.13% (inactive) in [11] and -2% (inactive) in test [15]. The superoxide response (% of plate) in [8] was 105% (inactive). For the same compound, the aptamer binding inhibition in test [9] is 4% (inactive). The figures for the response in test [10] and in test [12] were -27.5% (inactive) and 0.07% (inactive), respectively. Besides, the binding (% of control) in [13] is 104% (inactive). Besides, in test [14], the efflux inhibition (fraction of control) was 0.04 (inactive). In [16], the differentiation response was -5.97% (inactive).

`COc1ccc(C2C3CCCCC3(O)CCN2C(=O)c2cccs2)cc1` (centres undefined): in test [1], the percent of DMSO control GFP is 102% (inactive). Further, the GFP response vs DMSO is 105% (inactive) in test [2] and 107% (inactive) in test [4]. For the same compound, the percent response of DMSO control in test [3] is 97% (inactive). The GFP response, % of DMSO in [5] is 107% (inactive). Besides, in [6], the double positive events is 61.4%. In addition, in [6], the vesicle binding response is 376% (inactive). Also, the inhibition is -0.27% (inactive) in [7], -1.09% (inactive) in [11] and -4% (inactive) in test [15]. Moreover, the superoxide response (% of plate) in test [8] was 102% (inactive). Also, the aptamer binding inhibition in test [9] was 4% (inactive). Besides, the response was -26.4% (inactive) in [10] and -1.21% (inactive) in test [12]. Further, in test [13], the binding (% of control) is 99% (inactive). Moreover, the efflux inhibition (fraction of control) in test [14] was 0.12 (inactive). In test [16], the differentiation response is -1.05% (inactive).

With `C#C[C@]1(O)CC[C@H]2[C@@H]3CCc4cc(OC5CCCC5)ccc4[C@H]3CC[C@@]21C`, in test [1], the percent of DMSO control GFP is 101% (inactive). The values for the GFP response vs DMSO in [2] and in test [4] were 104% (inactive) and 126% (inactive), respectively. In addition, the percent response of DMSO control in [3] was 88.6% (inactive). Moreover, the GFP response, % of DMSO in test [5] was 113% (inactive). The compound further showed a double positive events in test [6] of 62.7%. Further, the vesicle binding response in test [6] was 213% (inactive). For the same compound, the values for the inhibition in test [7], in test [11] and in test [15] were 14.2% (inactive), -1.15% (inactive) and 3% (inactive), respectively. Also, in [8], the superoxide response (% of plate) is 97.7% (inactive). Also, the aptamer binding inhibition in test [9] is -1% (inactive). The response was -9.24% (inactive) in test [10] and 6.88% (inactive) in [12]. In addition, in test [13], the binding (% of control) is 105% (inactive). Moreover, the efflux inhibition (fraction of control) in test [14] was 0.38 (inactive). Further, the differentiation response in test [16] is 0% (inactive).

Regarding `N/C(=N\OC(=O)c1cccc(Br)c1)c1ccncc1`, the percent of DMSO control GFP in test [1] was 103% (inactive). Besides, the GFP response vs DMSO was 105% (inactive) in test [2] and 111% (inactive) in test [4]. In [3], the percent response of DMSO control is 106% (inactive). Moreover, in [5], the GFP response, % of DMSO is 94.2% (inactive). The compound also had a double positive events in test [6] of 62.9%. Also, in test [6], the vesicle binding response was 166% (inactive). Besides, the values for the inhibition in test [7], in test [11] and in [15] were 9.63% (inactive), 43.1% (inactive) and 8% (inactive), respectively. In [8], the superoxide response (% of plate) was 106% (inactive). The aptamer binding inhibition in test [9] is -2% (inactive). Also, the response in test [10] was -7.41% (inactive); in test [12] it was 4.2% (inactive). Also, the binding (% of control) in [13] is 100% (inactive). Further, in test [14], the efflux inhibition (fraction of control) was -0.115 (inactive). Moreover, the differentiation response in [16] is -4.57% (inactive).

Consider `Cc1ccc(S(=O)(=O)N[C@@H](C)C(=O)N2CCC(C(=O)N3CCC[C@H]3C(=O)O)CC2)cc1`, for which, in [1], the percent of DMSO control GFP is 95% (inactive). In addition, the figures for the GFP response vs DMSO in test [2] and in test [4] were 129% (inactive) and 79.2% (inactive), respectively. For the same compound, in test [3], the percent response of DMSO control is 103% (inactive). Moreover, in [5], the GFP response, % of DMSO was 88.4% (inactive). In addition, in [6], the double positive events turned out to be 71%. In addition, the vesicle binding response in [6] is 174% (inactive). The inhibition was 3.55% (inactive) in test [7], -9.12% (inactive) in [11] and 8% (inactive) in test [15]. Also, in test [8], the superoxide response (% of plate) is 92.7% (inactive). In addition, the aptamer binding inhibition in [9] is 9% (inactive). In addition, the results for the response in [10] and in test [12] were -2.38% (inactive) and -1.19% (inactive), respectively. Also, the binding (% of control) in test [13] is 100% (inactive). Further, the efflux inhibition (fraction of control) in test [14] was -0.2 (inactive). The differentiation response in test [16] is 0% (inactive).
